# Measurements: PubChem BioAssay AID1048 (The Scripps Research Institute Molecular Screening Center, 2008)
# The whole screen tested about 99,000 compounds, of which about 390 (0.39%) were called active. Many of the other results were omitted from the sample, so actives are more common in it than they were. Unmarked numbers belong to inactive results. Cut-off read from the data, not from the text of the source: active = TR-FRET ratio above about 2000; inactive = the rest.
# Assay: signal artefacts in PPARgamma/SRC-3 readout – biochemical, TR-FRET ratio, artefact control for PPARgamma SRC-3 recruitment agonists (AID 1048)
# Details: TR-FRET artefact counter-screen, PPARgamma/SRC-3 format; at 8 µM; stronger effect = higher value
row,Structure (SMILES),TR-FRET ratio
1,Cc1c(C(N)=O)sc2ncn(CCOc3ccccc3)c(=O)c12,1550
2,CCN(CC)CC(=O)Nc1sc2c(c1C(=O)c1ccccc1C)CCC2,1510
3,O=C(COC(=O)c1c2c(nc3ccccc13)/C(=C\c1cccs1)CCC2)Nc1ccccc1Cl,1790
4,CC1Cc2ccccc2N1C(=O)CSc1nnc(-c2ccc(S(=O)(=O)N3CCCC3)cc2)n1C (stereo unspecified),1610
5,COc1cccc(CNC(=O)CCN2C(=S)NC(C)(C)CC2C)c1 (stereo unspecified),1480
6,CCN(C(=O)COC(=O)/C=C/c1nc2ccccc2s1)C1CCS(=O)(=O)C1 (stereo unspecified),1560
7,Cc1cccc(Nc2nc3c(S(=O)(=O)c4ccccc4)nnn3c3ccccc23)c1C,1540
8,Cc1ccc2nc(-c3cccc(Br)c3)cc(C(=O)Nn3cnnc3)c2c1,1410
9,Cc1ccc(C(=O)N/C(=C/c2cccs2)C(=O)NCC2CCCO2)cc1 (stereo unspecified),1510
10,O=c1c2sccc2nc(SCc2cc(=O)n3ccccc3n2)n1-c1ccc(Br)cc1,1730
11,CCc1nccn1S(=O)(=O)c1cccc([N+](=O)[O-])c1,1700
12,CC/C(Cc1ccccc1)=N/NC(=O)CCn1nnc2ccccc21,1860
13,CCOC(=O)c1c(NC(=O)CNC2CCCc3ccccc32)sc(C(N)=O)c1C (stereo unspecified),2120 (active)
14,O=C(Nc1ccc([N+](=O)[O-])cc1)C1CC12CCC2 (stereo unspecified),1620
15,Cc1ccc(Cl)cc1N1CCN(C(=O)c2cccc3c(=O)c(C)c(-c4ccccc4)oc23)CC1,1350
16,O=C(CSc1ccc(-c2cccs2)nn1)Nc1ccccc1F,1640
17,COCc1c(C(=O)OCc2c(C)noc2C)oc2ccccc12,1630
18,CCSc1nc(C)c(CCOc2cccc(C)c2)c(=O)[nH]1,1860
19,C/C(N)=C(/C#N)C(=O)COC(=O)c1cc(-c2ccccc2)nc2ccc(Br)cc12,1450
20,CCN1CCN(C(=O)CCN2C(=O)c3ccccc3C2=O)CC1,1540
21,O=C(NCCOc1ccccc1F)Nc1ccc(Br)cc1,1530

row,Structure (SMILES),TR-FRET ratio
1,CCOC(=O)N1CCN(C(=O)Cn2cnc3ccccc3c2=O)CC1,1650
2,CCN(CC)c1ccc(C(=O)N/N=C(\C)c2cccc(OC)c2)cc1,1500
3,CN(CCc1cnn(C)c1)Cc1cn(C)nc1-c1ccccc1F,1360
4,CC(Sc1cccc[n+]1[O-])C(=O)Nc1cccc(S(=O)(=O)N2CCOCC2)c1 (stereo unspecified),1620
5,O=C(CCc1ccccc1)Nc1nn[nH]n1,1720
6,S=c1[nH]nc(COc2ccccc2)n1-c1ccccc1,1490
7,CCOC(=O)c1c(NC(=S)Nc2ccccc2C)sc2c1CCC2,1790
8,CC(C)(C)NC(=O)CN1CCC(NC(=O)C23CC4CC(CC(C4)C2)C3)CC1,1580
9,COc1ccc(C(=O)NNC(=O)c2cc(C)[nH]n2)cc1,1480
10,CCCCN(C(=O)c1ccc(OC(F)(F)F)cc1)c1c(N)n(CCC)c(=O)[nH]c1=O,1550
11,COc1cc(/C=C/C(=O)O)cc(S(=O)(=O)Nc2ccccc2SC)c1OC,1430
12,CC(=O)C1C(c2ccc(Cl)cc2)c2c(n[nH]c2C)CC1(C)O (stereo unspecified),1710
13,CCC(C)N(C(=O)COC(=O)C1C(C(=O)OC)=C(C)NC(C)=C1C(=O)OC)C1CCS(=O)(=O)C1 (stereo unspecified),1620
14,O=C(Cc1c(F)cccc1Cl)Nc1ccc(-n2cnnn2)cc1,1510
15,Cc1nc(N2CCC(C)CC2)c2c(C)c(C(=O)Nc3cc(F)ccc3C)sc2n1,2360 (active)
16,CN(C)/N=C/c1cn(-c2ccccc2)nc1-c1cccnc1,1610
17,Cc1cc(C(=O)CC#N)c(C)n1-c1c(C)n(C)n(-c2ccccc2)c1=O,1450
18,COc1ccc2c(CC(=O)OCC(=O)Nc3ccccc3[N+](=O)[O-])coc2c1,1720
19,O=C(O)CCN(Cc1ccccc1)S(=O)(=O)c1c(Cl)cccc1Cl,1570
20,CCn1c(=O)cc(SCC(=O)NCCC2=CCCCC2)c2ccccc21,1710
21,CC(C)N1CCC(NC(=O)Nc2ccccc2)CC1,1620

row,Structure (SMILES),TR-FRET ratio
1,Cc1ccc(C(=O)NC(=S)NCCN2CCOCC2)cc1,1640
2,O=C(O)Cc1ccc(-c2ccccc2)cc1,1600
3,CN(C)c1nc(-c2cccnc2)nc(-c2ccc(Cl)cc2)c1C#N,1720
4,COc1ccc(S(=O)(=O)Nc2cccnc2)c(Cl)c1Cl,1690
5,C=CCn1c(CNC(=O)c2ccco2)nnc1SCC(=O)c1ccc(OC)cc1,1770
6,Cc1cccc(OCc2ccc(C(=O)Nc3ccc(F)cc3)cc2)c1,1440
7,C/C(CC(=O)N1CCN(C=O)CC1)=N\NC(=O)c1ccc(Br)cc1,1640
8,Cc1ccccc1-c1n[nH]c(=S)n1C,1470
9,Cc1ccc2c(c1)C1CN(C)CCC1N2C(=S)Nc1ccc(Cl)cc1Cl (stereo unspecified),1610
10,Cc1ccc(S(=O)(=O)N(C)c2ccc(OCC(=O)NC3=NCCS3)cc2)cc1,1460
11,CN1CCN(c2ccc(S(=O)(=O)N3CCCCC3)cc2NC(=O)Cc2ccccc2F)CC1,1600
12,COc1cc(C(=O)Nc2cc(C(F)(F)F)ccc2N2CCOCC2)ccc1O,1560
13,COc1ccc(C(=O)NNc2cc(C)nc(NNC(=O)c3ccc(OC)cc3)n2)cc1,1420
14,COc1ccc2cc(CCl)c(Cl)nc2c1,1710
15,COc1ccc(OC)c(C(=O)c2ccc(C(=O)N3CCN(Cc4csc(C)n4)CC3)cc2)c1,1600
16,CCOc1ccc(NC(=O)c2cc(C)nc3ccccc23)cc1,1470
17,CCOC(=O)c1c(NC(=O)CSc2cn(CC)c3ccccc23)sc2c1CCC2,1590
18,Cc1ccc(-c2nc(-c3cccnc3)sc2CC(=O)Nc2ccc(C)c(Cl)c2)cc1,3550 (active)
19,COc1ccc(C(=O)NNC(=S)NC(=O)c2ccccc2[N+](=O)[O-])cc1,1550
